PubChem BioAssay (Tox21)
Results filed as inconclusive are left out. A call without a number means that no potency is given here. Calls of active or inactive are those of the source. Calls come from the whole dose curve; as a rule, active = well fitted cell-killing curve with a large enough effect in the repeat runs; inconclusive = weak or mixed curves, or effect the other way; inactive = flat fitted curve, though single readings scatter.

Test: qHTS assay to identify small molecule antagonists of the androgen receptor (AR) signaling pathway using the MDA cell line in the presence of 0.5 nM R1881 - cell viability counter screen (AID 1259242); note: nearly all actives have a fitted effect of over 45% in size
Conditions: MDA-kb2 viability, CellTiter-Fluor protease fluorescence, 16 h; series mostly up to 92.4 µM
From the text: U.S. Tox21 Program National Center for Advancing Translational Sciences [NCATS] NIH Chemical Genomics Center [NCGC] U.S. Environmental Protection Agency [EPA] National Institutes of Environmental Health Sciences [NIEHS] National Toxicology Program [NTP] U.S. Food and Drug Administration [FDA] Tox21 Assay Overview: Androgen receptor (AR) is an important member of the nuclear receptor family. Its signaling plays a critical role in AR-dependent prostate cancer and other androgen related diseases. Considerable attention has been given in the past decades to develop methods to study and screen for the environmental chemicals that have the potential to interfere with metabolic homeostasis, reproduction, developmental and behavioral functions. Therefore AR binding assay for screening androgen antagonists can be used to identify potential endocrine disruptors. MDA-kb2 cells (from ATCC, deposited by Wilson et al.) were used to screen for AR inhibitors against Tox21 compound libraries. These cells are human breast carcinoma cells that were stably transfected with a luciferase reporter gene under control of the MMTV promoter that contains response elements for both androgen receptor (AR) and glucocorticoid receptor (GR). The current screening for identification of AR inhibitors against Tox21 libraries used lower concentration of (0.5 nM) R1881 as a stimulator. The cytotoxicity of the Tox21 compound libraries against MDA-kb2 cell line was tested by measuring live-cell protease activity using CellTiter-Fluor assay in the same wells.
Tox21 Assay Protocol Summary: MDA-kb2 cells (cells cultured without CO2) were dispensed at 3,000 cells/well in 4 uL of culture medium into white wall/solid-bottom 1536-well plates (Corning Life Sciences, Corning, NY) using a Multidrop Combi (ThermoFisher Scientific, Waltham, MA) dispenser. After the assay plates were incubated at a 37C and 0% CO2 for 5 hr, 23 nL of compounds dissolved in DMSO, positive controls or DMSO only was transferred to the assay plate by a Pintool station (Kalypsys, San Diego, CA). The transfer of compounds was followed by the addition of 1 uL of 0.5 nM (final concentration) agonist (R1881)/culture medium using a Flying Reagent Dispenser (FRD, Aurora Discovery, San Diego, CA). The plates were incubated at 37C and 0% CO2 for 16 hr. For cytotoxicity assay, 1 uL of CellTiter-Fluor reagent (Promega Corporation, Madison, WI) was added to each well using the FRD and after 30 min incubation at 37C and 0% CO2, The fluorescence intensity was measured using ViewLux plate reader (PerkinElmer, Shelton, CT).
Potency is the fitted concentration of half-maximal effect.

| Structure (SMILES) | Potency |
| --- | --- |
| OCCN1CCN(CCCN2c3ccccc3Sc3ccc(Cl)cc32)CC1 | inactive |
| Clc1cc(Cl)nc(Cl)n1 | inactive |
| CN(C)CCC=C1c2ccccc2C=Cc2ccccc21 | inactive |
| CC1(C)O[C@@H]2C[C@H]3[C@@H]4C[C@H](F)C5=CC(=O)C=C[C@]5(C)[C@H]4[C@@H](O)C[C@]3(C)[C@]2(C(=O)CO)O1 | inactive |
| NNC(=O)CP(=O)(c1ccccc1)c1ccccc1 | inactive |
| c1ccc2c(c1)CCc1ccccc1N2 | inactive |
| CCN(CC)CCNC(=O)COc1ccc(OC)cc1 | inactive |
| C=C(C)C(=O)OCCCCCCCCCCCCC | inactive |
| CCOC(=O)OC(C)OC(=O)[C@@H]1N2C(=O)[C@@H](NC(=O)[C@H](N)c3ccccc3)[C@H]2SC1(C)C (stereo not given in full) | inactive |
| CCOC(C)=O | inactive |
| OC[C@H]1O[C@@H](n2cnc3c(=S)nc[nH]c32)[C@H](O)[C@@H]1O | inactive |
| CC(C)C(O)(c1ccc(OC(F)(F)F)cc1)c1cncnc1 (stereo not given) | inactive |
| O=C1c2ccccc2C(=O)C1(O)O | inactive |
| COC(=O)CCS | inactive |
| Oc1c(I)cc(I)c2cccnc12 | inactive |
| O=C1Cc2cc(Cl)ccc2N1 | inactive |
| CN1C(=O)c2ccccc2C1=O | inactive |
| C/C=C/C=C/C=O | inactive |
| CCCCN(CCN(CCCC)C(=O)N1CCOCC1)C(=O)N1CCOCC1 | inactive |
| CCCCCCCCCCC(=O)O | inactive |

| Structure (SMILES) | Potency |
| --- | --- |
| CNC(=O)c1cnn(-c2nc(N)c3ncn([C@@H]4O[C@H](CO)[C@@H](O)[C@H]4O)c3n2)c1 | inactive |
| CCCCCCCCN | inactive |
| CCCCCCCC/C=C\CCCCCCCCO | inactive |
| C/C=C(/C(=C/C)c1ccc(O)cc1)c1ccc(O)cc1 | inactive |
| CC1(C)[C@@H](OC(=O)CCC(=O)O)CC[C@]2(C)[C@H]3C(=O)C=C4[C@@H]5C[C@@](C)(C(=O)O)CC[C@]5(C)CC[C@@]4(C)[C@]3(C)CC[C@@H]12 | inactive |
| CC1(C)S[C@@H]2[C@H](NC(=O)C(c3ccccc3)S(=O)(=O)O)C(=O)N2[C@H]1C(=O)O (stereo not given in full) | inactive |
| O=C(O)c1cccc(-c2noc(-c3ccccc3F)n2)c1 | inactive |
| CN1CCCC(n2nc(Cc3ccc(Cl)cc3)c3ccccc3c2=O)CC1 (stereo not given) | inactive |
| CC(C)=CCC1C(=O)N(c2ccccc2)N(c2ccccc2)C1=O | inactive |
| CN(C(=O)CN(CCO)CC(=O)N(C)C(C)(C)Cc1ccccc1)C(C)(C)Cc1ccccc1 | inactive |
| C[C@@H](O[C@H]1OCCN(Cc2n[nH]c(=O)[nH]2)[C@H]1c1ccc(F)cc1)c1cc(C(F)(F)F)cc(C(F)(F)F)c1 | inactive |
| O=C(O)CCCCCCCCCCCBr | inactive |
| O=c1cc(-c2ccccc2)oc2ccc3ccccc3c12 | inactive |
| CCCCCCCCCI | inactive |
| CC(C)C[C@H](NC(=O)[C@H](CCc1ccccc1)NC(=O)CN1CCOCC1)C(=O)N[C@@H](Cc1ccccc1)C(=O)N[C@@H](CC(C)C)C(=O)[C@@]1(C)CO1 | 16.8 µM (active) |
| C[C@@H](O)[C@H]1C(=O)N2C(C(=O)O)=C([C@H]3CCCO3)S[C@H]12 | inactive |
| CC1=C(CC=O)C(C)(C)CCC1 | inactive |
| O=C(O)c1ccc(OCCCOc2ccc(C(=O)O)cc2)cc1 | inactive |
| C=C(C)C(=O)OCCOCCOC(=O)C(=C)C | inactive |
| Cc1ccc(Cl)c(Nc2ccccc2C(=O)O)c1Cl | inactive |
